Hit rate of the full screen: of about 39,000 compounds, about 3,300 (8.5%) were called active. The sample holds actives, similar compounds and a random draw of the others, so the mix is not that of the screen.
These compounds were tested on HepG2 (assay: cytotoxicity call (relative viability < 0.9)). Settings: 10 µM.

SMILES	cytotoxicity call
C[C@@H]1CN([C@H](C)CO)C(=O)c2cccc(NC(=O)Nc3ccc(C(F)(F)F)cc3)c2O[C@@H]1CN(C)Cc1ccc(-c2ccccc2)cc1	active
C[C@@H]1CCCCO[C@H](CN(C)Cc2ccc(C(F)(F)F)cc2)[C@H](C)CN([C@H](C)CO)C(=O)c2cc(NC(=O)CCC(F)(F)F)ccc2O1	inactive
C[C@H](CO)N1C[C@H](C)[C@@H](CN(C)C(=O)Nc2ccc(C(F)(F)F)cc2)Oc2c(NC(=O)Nc3ccccc3)cccc2C1=O	inactive
O=C(N[C@@H](c1ccc(-c2ccccc2)cc1)c1cnccn1)C1CCN(CCCOc2ccccc2)CC1	active
Fc1ccc(C2=NNC3=NCCN3C2)cc1F	inactive
O=S1(=O)C[C@H](NCCO)[C@@H](O)C1	inactive
C[C@H]1CCCCO[C@H](CN(C)C(=O)c2ccncc2)[C@@H](C)CN([C@@H](C)CO)C(=O)c2cc(NS(=O)(=O)c3ccc(Cl)cc3)ccc2O1	inactive
O=C(C[C@@H]1C[C@@H]2c3cc(NS(=O)(=O)c4ccc(F)cc4)ccc3O[C@@H]2[C@H](CO)O1)NCc1ccccc1	inactive
COc1ccccc1NC(=O)N(C)C[C@H]1Oc2ncc(C#CCN(C)C)cc2C(=O)N([C@H](C)CO)C[C@H]1C	inactive
C[C@@H]1CN([C@@H](C)CO)C(=O)c2cc(NC(=O)Nc3ccc4c(c3)OCO4)ccc2O[C@@H](C)CCCCO[C@H]1CN(C)CC1CCCCC1	active
C[C@@H]1CN([C@@H](C)CO)S(=O)(=O)c2ccc(C#CC3CCCCC3)cc2O[C@H]1CN(C)C(=O)Cc1ccncc1	inactive
C[C@H]1CN([C@@H](C)CO)C(=O)Cc2cc(NC(=O)Nc3ccc(C(F)(F)F)cc3)ccc2O[C@@H]1CN(C)C(=O)Nc1cccc2ccccc12	inactive
C[C@@H]1CCCCO[C@@H](CN(C)C(=O)Nc2cccc3ccccc23)[C@@H](C)CN([C@@H](C)CO)C(=O)c2cc(NC(=O)c3ccccc3)ccc2O1	inactive
COc1ccc(CN(C)C[C@H]2OCCCC[C@@H](C)Oc3ccc(NC(=O)Nc4ccc(F)cc4)cc3C(=O)N([C@H](C)CO)C[C@@H]2C)cc1	inactive
C[C@@H]1CN([C@@H](C)CO)C(=O)c2cc(NS(=O)(=O)c3cccs3)ccc2O[C@@H](C)CCCCO[C@H]1CN(C)Cc1ccc2c(c1)OCO2	inactive
C[C@@H]1CCCCO[C@H](CN(C)S(=O)(=O)c2ccccc2)[C@@H](C)CN([C@H](C)CO)C(=O)c2cc(NC(=O)C3CCCCC3)ccc2O1	inactive
CCOC(=O)N1CCC(O)CC1	inactive
CN1C(=O)c2cc(NC(=O)C3CCCC3)ccc2OC[C@H]2O[C@@H](CC(=O)NCCc3ccncc3)CC[C@H]21	inactive
O=C(O)c1cccnc1Nc1cccc(C(F)(F)F)c1	inactive
O=C(C[C@@H]1CC[C@@H]2[C@H](COC[C@H](O)CN2S(=O)(=O)c2ccc(F)cc2)O1)NCc1ccc(Cl)c(Cl)c1	inactive
